Here are results for 17 compounds from PubChem BioAssay (NCATS).

Records with an inconclusive call do not appear. Activity calls are given as the source filed them. Calls come from the whole dose curve; as a rule, active = well fitted inhibition curve with a large enough effect; inconclusive = small, poorly fitted or top-dose-only effect; inactive = flat fitted curve, though single readings scatter.

What all share (experiment): qHTS profiling for inhibitors of Plasmodium falciparum proliferation (AID 504749); note: nearly all actives have a fitted effect of over 60% in size
Common to all, as to settings: P. falciparum in erythrocytes, SYBR Green DNA, 72 h; series mostly up to 28.7 µM

Experiment [1] concerns CP297. A digest of the protocol: (§1)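 SYBR Green fluorescence (ex 485 nm, em 535 nm) reports parasite DNA after 72 h compound exposure of infected red cells at 0.3% parasitemia, 2.5% hematocrit; signal normalized to 0.29 uM artemisinin and vehicle wells.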
For experiment [2], the system named is CP305. A digest of the protocol: as §1
Experiment [3] has as its system CP325. The method, boiled down:
as §1

The test system of experiment [4] is CP329. The method, boiled down: as §1
Experiment [5] relates to CP335. A digest of the protocol: as §1
Experiment [6] deals with DFO2036. A digest of the protocol:
as §1

The subject of experiment [7] is DIV14. A digest of the protocol:
as §1

Experiment [8] concerns DIV17. The method, boiled down:
as §1

The test system of experiment [9] is DIV30. The method, boiled down:
as §1

Experiment [10] relates to Dd2. A digest of the protocol:
as §1

Experiment [11] relates to ECU. The method, boiled down:
as §1

The subject of experiment [12] is FAB9. A digest of the protocol: as §1
Experiment [13] relates to GB4. A digest of the protocol: as §1
In experiment [14] the test system is HB3. The method, boiled down: as §1
For experiment [15], the system named is ICS. A digest of the protocol: as §1
Experiment [16] deals with JCK. A digest of the protocol:
as §1

In experiment [17] the test system is N140. The method, boiled down:
as §1

Experiment [18] deals with P93_24. A digest of the protocol: as §1
The subject of experiment [19] is P94_40. A digest of the protocol: as §1
Experiment [20] concerns CP315. A digest of the protocol:
as §1
Potency is the fitted concentration of half-maximal effect.

As to `Cc1ncc[nH]1`, the Potency entry in [1], in experiment [2], in experiment [3], in experiment [4], in experiment [5] and in experiment [6] was “inactive” each time. The Potency entry in experiment [7], in experiment [8], in experiment [9], in experiment [10], in experiment [11] and in experiment [12] was “inactive” each time. For the same compound, the Potency result in [13], in experiment [14], in [15], in [16], in experiment [17] and in experiment [18] was “inactive” in each case. For the same compound, the Potency entry in [19] is “inactive”.
With `CN1CCCC(CN2c3ccccc3Sc3ccccc32)C1` (centres undefined), the Potency result in [1], in [2], in [20], in experiment [3], in [4] and in experiment [12] was “inactive” throughout. Moreover, the Potency entry in experiment [14] and in experiment [16] was “inactive” in each case. The Potency in [7] is 8.49 µM (active); in experiment [8], 8.49 µM (active); in [10], 4.47 µM (active); in experiment [15], 12.6 µM (active); in experiment [17] it was 8.91 µM (active).
With `CN1CCc2c(c3ccccc3n2Cc2ccccc2)C1`, the Potency result in experiment [1], in experiment [2], in experiment [20], in [4], in experiment [6] and in experiment [9] was “inactive” throughout. Further, the Potency result in [11], in experiment [12], in [14], in experiment [15], in experiment [16] and in experiment [17] was “inactive” throughout. Further, in experiment [18], the Potency result is “inactive”.
`COc1ccc2c(c1)OC(C)(C)C(c1ccccc1)C2c1ccc(OCCN2CCCC2)cc1` (centres undefined): the Potency was 15.1 µM (active) in [1]; 13.5 µM (active) in [2]; 6.75 µM (active) in [3]; 3.79 µM (active) in [5]; 4.47 µM (active) in experiment [6]; 6.75 µM (active) in [7]. Moreover, the Potency in experiment [8] is 7.57 µM (active); in experiment [9], 12 µM (active); in experiment [10], 3.98 µM (active); in experiment [11] it was 8.91 µM (active); in experiment [13], 4.78 µM (active); in experiment [14], 7.94 µM (active). For the same compound, the Potency was 2.82 µM (active) in experiment [15], 5.01 µM (active) in experiment [17], 5.01 µM (active) in experiment [18] and 6.31 µM (active) in experiment [19].
`CSc1nc2cc(Oc3cccc(Cl)c3Cl)c(Cl)cc2[nH]1`: the Potency was 12 µM (active) in experiment [1]; 13.5 µM (active) in [2]; 13.5 µM (active) in experiment [3]; 13.5 µM (active) in [4]; 8.91 µM (active) in experiment [6]; 9.53 µM (active) in [7]. Moreover, the Potency in experiment [9] is 10.7 µM (active); in experiment [10], 14.1 µM (active); in experiment [11], 6.31 µM (active); in experiment [13], 12 µM (active); in experiment [14], 8.91 µM (active); in experiment [17], 8.91 µM (active). The Potency in [18] and in experiment [19] was 10 µM (active) each time.
Turning to `O=C(CCCN1CCC(C(=O)c2ccc(F)cc2)CC1)c1ccc(F)cc1`, the Potency result in [1], in [20], in [3], in experiment [4], in experiment [6] and in experiment [9] was “inactive” throughout. The Potency result in experiment [11], in [12], in [16], in experiment [17], in experiment [18] and in experiment [19] was “inactive” in each case. The results for the Potency in experiment [7], in [8] and in [10] were 0.757 µM (active), 4.78 µM (active) and 8.91 µM (active), respectively.
As to `NC(=O)CC[C@@H]1NC(=O)[C@H](Cc2ccccc2)NC(=O)[C@H](Cc2ccc(O)cc2)NC(=O)[C@@H](N)CSSC[C@@H](C(=O)N2CCC[C@H]2C(=O)N[C@@H](CCCN=C(N)N)C(=O)NCC(N)=O)NC(=O)[C@H](CC(N)=O)NC1=O`, the Potency entry in experiment [1], in [2], in [20], in experiment [3], in [4] and in experiment [7] was “inactive” throughout. Also, the Potency result in [9], in experiment [10], in experiment [12] and in [16] was “inactive” in each case. For the same compound, the Potency in experiment [15] is 8.91 µM (active).
`COc1ccc2nc(NC(=O)Nc3ccccc3)sc2c1`: the Potency entry in experiment [1], in experiment [2], in experiment [20], in experiment [3], in [5] and in experiment [6] was “inactive” throughout. Besides, the Potency entry in [11], in experiment [12], in experiment [14], in experiment [16], in experiment [18] and in experiment [19] was “inactive” each time. Besides, the Potency is 4.78 µM (active) in [8] and 7.94 µM (active) in experiment [15].
On to `N#Cc1ccc2c(c1)N(CCCN1CCC(O)CC1)c1ccccc1S2`, for which the Potency result in [1], in [20], in experiment [11], in [12], in experiment [14] and in experiment [16] was “inactive” each time. Also, the Potency in [7] is 8.49 µM (active); in experiment [8] it was 9.53 µM (active); in experiment [10], 5.01 µM (active); in [17], 12.6 µM (active).
For `CSCCC(N)C(=O)O` (centres undefined), the Potency entry in experiment [1], in [2], in experiment [3], in experiment [4], in experiment [5] and in experiment [6] was “inactive” throughout. Besides, the Potency entry in experiment [7], in experiment [8], in [10], in experiment [11], in experiment [12] and in experiment [14] was “inactive” throughout. The Potency result in experiment [15], in experiment [16], in [17] and in experiment [19] was “inactive” each time.
In the case of `NCCO/C=C/[C@H](N)C(=O)O`, the Potency entry in [1], in experiment [2], in experiment [20], in experiment [4], in experiment [5] and in experiment [6] was “inactive” in each case. Besides, the Potency entry in experiment [7], in experiment [8], in experiment [9], in experiment [10], in experiment [11] and in experiment [12] was “inactive” in each case. The Potency entry in experiment [13], in [14], in experiment [15], in experiment [16], in experiment [17] and in [18] was “inactive” each time. For the same compound, the Potency result in [19] is “inactive”.
Consider `CC(O)CN(C)C` (centres undefined), for which the Potency entry in experiment [1], in experiment [2], in [20], in experiment [3], in [5] and in experiment [6] was “inactive” each time. Moreover, the Potency entry in [7], in [8], in experiment [9], in [10], in [11] and in experiment [12] was “inactive” in each case. Moreover, the Potency result in experiment [13], in experiment [14], in experiment [15], in [16], in [17] and in [18] was “inactive” throughout. Further, in experiment [19], the Potency result was “inactive”.
For `CCN(CC)CCC(=O)N1c2ccccc2Sc2ccc(C(F)(F)F)cc21`, the Potency result in experiment [1], in [2], in experiment [20], in experiment [3], in experiment [4] and in experiment [6] was “inactive” each time. For the same compound, the Potency entry in experiment [11], in experiment [12], in [14], in [16], in experiment [17] and in experiment [19] was “inactive” throughout. Moreover, the Potency in experiment [7] was 6.75 µM (active).
Take `CCOC(=O)C1=C(COCCN)NC(C)=C(C(=O)OC)C1c1ccccc1Cl` (centres undefined): the Potency entry in experiment [1], in experiment [2], in experiment [20], in experiment [3], in [4] and in experiment [6] was “inactive” throughout. For the same compound, the Potency entry in experiment [9], in [12], in experiment [14] and in experiment [16] was “inactive” in each case. Besides, in experiment [7], the Potency is 12 µM (active).
With `O=C(O[C@H]1CN2CCC1CC2)N1CCc2ccccc2[C@@H]1c1ccccc1`, the Potency result in experiment [1], in [2], in experiment [20], in experiment [3], in experiment [4] and in experiment [6] was “inactive” in each case. Further, the Potency entry in [12], in experiment [14], in [16], in [17] and in experiment [19] was “inactive” throughout. Further, the Potency is 3.79 µM (active) in experiment [7], 4.26 µM (active) in [8] and 4.47 µM (active) in [10].
As for `Cn1c(O)c(N=NC(N)=S)c2ccccc21`, the Potency result in experiment [1], in [20], in [3], in [4], in [12] and in experiment [16] was “inactive” in each case. Further, in experiment [15], the Potency is 11.2 µM (active).
For `O=C(OC1C[C@@H]2CC3C[C@H](C1)N2CC3=O)c1c[nH]c2ccccc12` (some centres undefined), the Potency entry in [1], in [20], in experiment [3], in experiment [4], in experiment [6] and in [10] was “inactive” throughout. Moreover, the Potency entry in experiment [12], in experiment [14], in [16], in [17], in experiment [18] and in [19] was “inactive” in each case. The Potency in experiment [7] is 7.57 µM (active); in experiment [8], 7.57 µM (active); in experiment [15] it was 10 µM (active).
